Compound activity deposited in PubChem by several laboratories.
Only some compounds are listed: those with a hit (about 2.8% of all), similar ones and a draw of the others.
SENP8 block-1: inhibitors of human SENP8 protease. recombinant SENP8, Nedd8 substrate fluorescence. AID 602440. Q96LD8. 360,000 compounds, 0.64% hits. inhibition, % at 20 µM; in the data active = inhibition mostly above about 40%, no sharp cut-off; inactive = mostly below about 27%
SENP7 block: SENP7 protease inhibition. Q9BQF6. recombinant SENP7, Z-RLRGG-aminoluciferin luminescence, 40 min. inhibition, % at 5 µM. 330,000 compounds, 1.5% hits. AID 434973;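 active = inhibition above about 50% at the single test dose, limit read from the data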
SENP8 block-2: inhibitors of human SENP8 protease. purified SENP8, Z-RLRGG-aminoluciferin cleavage, luminescence. inhibition, % at 10 µM. Q96LD8. AID 2540. 330,000 compounds, 1.2% hits; in the data active = inhibition above about 50%
SENP6 block: blocks the human protease SENP6; Q9GZR1; Recombinant SENP6 catalytic domain, aminoluciferin luminescence; inhibition, % at 10 µM; 330,000 compounds, 1.8% hits;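 active = inhibition above about 50% at the single tested dose, limit read from the data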
Target sequence (Q9GZR1 628-1112 limits assumed): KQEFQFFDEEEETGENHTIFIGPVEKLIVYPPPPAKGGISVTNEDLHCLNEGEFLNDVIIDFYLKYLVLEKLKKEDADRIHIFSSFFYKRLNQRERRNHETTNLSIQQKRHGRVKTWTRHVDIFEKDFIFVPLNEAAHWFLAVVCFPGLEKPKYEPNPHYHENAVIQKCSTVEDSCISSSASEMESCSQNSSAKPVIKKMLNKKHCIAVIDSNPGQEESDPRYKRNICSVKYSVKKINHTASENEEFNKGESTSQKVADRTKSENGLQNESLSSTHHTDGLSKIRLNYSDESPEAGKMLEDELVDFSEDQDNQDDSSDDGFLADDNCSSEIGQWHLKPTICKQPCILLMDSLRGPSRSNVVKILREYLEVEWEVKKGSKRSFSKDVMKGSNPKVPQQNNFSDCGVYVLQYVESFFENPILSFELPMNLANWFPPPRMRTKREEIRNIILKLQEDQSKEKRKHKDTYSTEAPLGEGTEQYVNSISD
HSP90 refold inh: HSP90 refolding inhibition in rabbit reticulocyte lysate | 290,000 compounds, 0.91% hits | luciferase refolding luminescence, 3 h | inhibition, % at 5.6 µM;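 active = inhibition above the screen-wide mean plus 3 SD, computed separately per campaign, cut at about 16% in these data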;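 note: inhibitors lower the luminescence because luciferase stays unfolded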
SENP8 conf: confirmation of human SENP8 protease inhibitors. AID 488912. 6,200 compounds, 40% hits. Recombinant SENP8, Z-RLRGG-aminoluciferin luminescence, 60 min. inhibition, % at 12.5 µM. shares compounds with SENP7 block;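 active = mean inhibition across replicates above about 50%, limit read from the data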
SENP6 confirm: human SENP6 inhibition, confirmed; shares compounds with SENP7 block; recombinant SENP6, Z-RLRGG-aminoluciferin luminescence; inhibition, % at 12.5 µM; 6,200 compounds, 58% hits
SENP7 conf: confirmation of human SENP7 protease inhibitors; 6,200 compounds, 69% hits; inhibition, % at 12.5 µM; shares compounds with SENP7 block; recombinant SENP7, Z-RLRGG-aminoluciferin luminescence, 40 min
Casp3 select: caspase-3 inhibition (SENP selectivity assay) | shares compounds with SENP7 block | purified caspase-3, Z-DEVD-aminoluciferin luminescence, 60 min | inhibition, % at 12.5 µM | 6,200 compounds, 60% hits | AID 488918;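 active = mean inhibition above about 50%, limit read from the data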
SENP luc ctr: counter-screen for SENP inhibitors: luminescence interference; shares compounds with SENP7 block; Pre-incubated SENP8/Z-RLRGG-aminoluciferin, luciferase luminescence interference; inhibition, % at 12.5 µM; 6,200 compounds, 39% hits;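 active = mean inhibition above about 50% when retested at one dose, limit read from the data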
Of the large screens only hits and unclear results are named; the others gave an inactive call (follow-up assays come after a bar, where shown).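 Rule for the calls, unless noted: active = mean inhibition above about 50% in the one-dose retest (limit read from the data); inactive = the rest.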

COc1ccc(OCCCC(=O)NCCc2nc3ccccc3[nH]2)cc1	none
CC1(C(=O)Nc2ccc(F)c(Cl)c2)Cc2c(-c3cccc(C(N)=O)c3)ccnc2O1 (stereo not given)	none (no result: SENP7 block, SENP8 block-2, SENP6 block, HSP90 refold inh)
COCCNC(=O)/C(C#N)=C/c1cccs1	none
COc1ccc(C2/C(=C(/O)c3ccc(Br)cc3)C(=O)C(=O)N2C)cc1OC (stereo not given)	SENP7 block 58.0 | SENP8 conf inactive | SENP6 confirm inactive | SENP7 conf inactive | Casp3 select inactive | SENP luc ctr inactive
CCCCc1ccc(S(=O)(=O)N2CCN(C(=O)c3ccco3)CC2)cc1	none
CCOc1ccccc1OCCC(=O)Nc1ccc2c(c1)OCO2	none (no result: HSP90 refold inh)
CCOC(=O)c1cnc2c(N=Nc3ccccc3)c(N)nn2c1N	SENP7 block 70 | SENP8 conf inactive | SENP6 confirm inactive | SENP7 conf inactive | Casp3 select inactive | SENP luc ctr inactive
CC(=O)c1cccc2c(O)c(C3=Nc4ccccc4C3=O)[nH]c12	SENP8 block-2 59, SENP6 block 54 | SENP8 conf inactive | SENP6 confirm 60 | SENP7 conf inactive | Casp3 select inactive | SENP luc ctr inactive
COC1=C(Nc2ccc(C)cc2)C(=O)c2ccccc2C1=O	none
CCOC(=O)c1ccc(OCC(=O)c2ccc(O)cc2O)cc1	SENP6 block 55 | SENP8 conf inactive | SENP6 confirm inactive | SENP7 conf 64 | Casp3 select 66 | SENP luc ctr inactive
CC(/C=C1\SC(=S)N(NS(=O)(=O)c2ccc(C)cc2)C1=O)=C\c1ccccc1	SENP8 block-2 84 | SENP8 conf inactive | SENP6 confirm 84 | SENP7 conf inactive | Casp3 select inactive | SENP luc ctr inactive
S=C(Nc1ccccc1)N1N=CCC1c1ccccc1 (stereo not given)	none
N#CC1=C(N)Oc2cc(O)ccc2C1c1ccc(Br)s1 (stereo not given)	none
COc1ccc(/C=C/C(=O)c2ccc(OC)cc2OC)cc1	none
Cc1ccccc1NC(=O)Nc1ccc2c(c1)OCO2	SENP7 block 95.6, SENP8 block-2 79.3, SENP6 block 91.2 | SENP8 conf inactive | SENP6 confirm 73.6 | SENP7 conf inactive | Casp3 select 92.4 | SENP luc ctr inactive
O=c1c2ccccc2oc2ccc(-c3ccc4[nH]ccc4c3)cc12	SENP6 block 53 (no result: HSP90 refold inh) | SENP8 conf inactive | SENP6 confirm inactive | SENP7 conf 57 | Casp3 select inactive | SENP luc ctr inactive
CCN(C(=O)COC(=O)c1cc(-c2ccc3cc(OC)ccc3c2)nc2ccccc12)C1CCS(=O)(=O)C1 (stereo not given)	SENP7 block 92, SENP8 block-2 89, SENP6 block 94 (no result: SENP8 block-1) | SENP8 conf inactive | SENP6 confirm 74 | SENP7 conf inactive | Casp3 select 77 | SENP luc ctr inactive
Cc1ncoc1C(=O)N1CCc2c([nH]c3ccccc23)C1C(C)(C)C (stereo not given)	none
O=C(c1cc2c(ccc3ccccc32)o1)N1CCCCC1	SENP7 block 91.5, SENP8 block-2 83.5, SENP6 block 93.5 | SENP8 conf 89.6 | SENP6 confirm 89.8 | SENP7 conf 98.7 | Casp3 select 86.3 | SENP luc ctr 89.4
Cc1ccc(NC(=O)COC(=O)c2c(C)nn(-c3ccccc3)c2C)cc1	none (no result: HSP90 refold inh)
CC(C)C[C@H](NC(=O)[C@@H]1Cc2c([nH]c3ccccc23)C2c3ccccc3C(=O)N21)C(=O)NCC1CCCO1 (stereo not given in full)	none
CSc1ccccc1NC(=O)Nc1ccccc1Cl	none
S=c1[nH]nc(-c2c[nH]c3ccccc23)o1	none
Brc1ccc(-c2nc(-c3ccncc3)no2)cc1	SENP7 block 73 | SENP8 conf inactive | SENP6 confirm inactive | SENP7 conf inactive | Casp3 select inactive | SENP luc ctr inactive
